Laboratory results as given in PubChem BioAssay (EPA / NIEHS).
Inconclusive results are not listed. Activity calls are given as the source filed them. How the source made its calls: active means hit-call score of the fitted dose curve at least 0.9, where 1 is the maximum; inconclusive means response in the unintended direction; inactive means score below 0.9.

Assay: CCTE_Harrill_HTTr_CellCount_MCF7: CCTE's Cell Proliferation Assessment for the High-Throughput Transcriptomics (HTTr) Platform, Harrill Lab (AID 2284012);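 further: cells exposed to compound for six hours; intended direction is loss of nuclei count meaning fewer cells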
Text: This is a cell-based assay that evaluates cell viability and cell growth using high content imaging to count the number of Hoechst-labeled nuclei that are present in an assay well in 384-well format.This is a cell-based assay that evaluates cell viability and cell growth in MCF-7 cells. This was part of a full screening experiment. High content imaging is used to count the number of Hoechst-labeled nuclei that are present in an assay well in 384-well format.The assay component endpoint CCTE_Harrill_HTTr_CellCount_MCF7 was analyzed with bidirectional fitting relation to DMSO as the negative control and baseline of activity. Using a type of viability reporter, loss-of-signal activity can be used to understand changes in cell count. To generalize the intended target to other relatable targets, this assay endpoint is annotated to cell cycle, where the subfamily is cell count.
Chemicals were tested in MCF7 cells in an eight point dilution series with a six hour exposure duration.

Row | SMILES | outcome
1 | Cc1ncc(CO)c(CO)c1O | inactive
2 | C[C@]12CC[C@@H]3c4ccc(O)cc4CC[C@H]3[C@@H]1CC[C@H]2O | inactive
3 | O=C(O)c1ccccc1-n1cc(C(=O)O)c(=O)c2cc(Nc3c(F)cc(F)cc3Cl)c(Cl)cc21 | inactive
4 | O=C(O)Cc1cc(I)c(Oc2ccc(O)c(I)c2)c(I)c1 | inactive
5 | Oc1ccccc1 | inactive
6 | O=C(O)c1ccccc1C(=O)OCc1ccccc1 | inactive
7 | Cc1c2ccccc2c(C)c2c1ccc1ccccc12 | inactive
8 | OCCO | inactive
9 | CCCCCCCC[Si](OCC)(OCC)OCC | inactive
10 | CC(C)(C)c1cc(/C=C2\SC(N)=NC2=O)cc(C(C)(C)C)c1O | inactive
11 | O=CCCCC=O | inactive
12 | Cc1occc1C(=O)Nc1ccc(C(=O)N2CCC(F)(F)/C(=C\C(=O)N3CCC(N4CCCCC4)CC3)c3ccccc32)cc1 | inactive
13 | CCCCCCCCOC(=O)c1cc(O)c(O)c(O)c1 | inactive
14 | OC12N=C(c3ccccc3)SC1Cc1cc(Cl)ccc12 (stereo not given) | inactive
15 | CCCCCCCCCCCC[N+](C)(C)C | inactive
16 | O=c1[nH]sc2ccccc12 | inactive
17 | CCCC(=O)OCCC(C)C | inactive
18 | Cc1cc(F)ccc1-c1cc(N2CC[C@@H](O)[C@H]2CO)ncc1N(C)C(=O)C(C)(C)c1cc(C(F)(F)F)cc(C(F)(F)F)c1 | inactive
19 | CN1C(=O)N(c2ccccc2Br)Cc2cnc(Nc3ccc4c(c3)OCC(CO)O4)nc21 (stereo not given) | inactive
20 | CCCCCCCCCCCO | inactive

Row | SMILES | outcome
21 | CCN(CC)C(=O)c1cc(S(=O)(=O)Cc2ccccc2)c(N2CCC(c3ccccc3)CC2)cc1N(CC)CCN(C)C | inactive
22 | O=c1c(-c2ccc(O)cc2)coc2cc(O)cc(O)c12 | inactive
23 | O=C1CCC(C2CCCCC2)CC1 | inactive
24 | O=c1ccc2ccccc2o1 | inactive
25 | CN(C)C(=O)C1(N2CCCCC2)CCN(CC[C@@]2(c3ccc(Cl)c(Cl)c3)CN(C(=O)c3ccccc3)CCO2)CC1 | inactive
26 | O=C1c2ccccc2C(=O)N1CCc1noc(-c2ccc(CN3CCCCCC3)s2)n1 | inactive
27 | NC(=O)c1nc(-c2cccc(-c3cc(F)ccc3OCC(F)(F)C(F)(F)F)c2)n[nH]1 | inactive
28 | CCCCCCCCCC(=O)O | inactive
29 | CC(=O)N1CCN(c2ccc(OC[C@H]3CO[C@](Cn4ccnc4)(c4ccc(Cl)cc4Cl)O3)cc2)CC1 | inactive
30 | C[C@]12CC[C@@H]3c4ccc(O)cc4CC[C@H]3[C@@H]1CCC2=O | inactive
31 | CCCCOC(=O)CC(CC(=O)OCCCC)(OC(C)=O)C(=O)OCCCC | inactive
32 | Cc1cn([C@H]2C[C@H](N=[N+]=[N-])[C@@H](CO)O2)c(=O)[nH]c1=O | inactive
33 | CC(O)CC(C)(C)O (stereo not given) | inactive
34 | Cc1ccc(C(C)C)cc1 | inactive
35 | CCOC(=O)O[C@H](C)OC(=O)c1ccc2c(c1)cc(C(=O)NC1CCN(C(C)C)CC1)n2Cc1cc(-c2ccc(Cl)s2)on1 | inactive
36 | Cc1oc2c(NC(=O)c3c(Cl)cccc3Cl)cccc2c1C(C)(C)O | inactive
37 | COc1ccc2cc(S(=O)(=O)N[C@H](CC(=O)N[C@H](Cc3ccc(CN4[C@H](C)CCC[C@@H]4C)cc3)C(=O)N(C)C(C)C)c3ccc4c(c3)OCO4)ccc2c1 | inactive
38 | CCCOC(=O)c1cc(O)c(O)c(O)c1 | inactive
39 | COc1cc(C(=O)NC2CCN(C)CC2)ccc1Nc1ncc2c(n1)N(C1CCCC1)CC(F)(F)C(=O)N2C | inactive
40 | CN(C[C@@H](CC[N+]12CCC(C3CCCCC3)(CC1)CC2)c1ccc(Cl)c(Cl)c1)C(=O)c1cc(C(F)(F)F)cc(C(F)(F)F)c1 | inactive
